# Results filed as inconclusive are left out. Calls of active or inactive are those of the source. Calls come from the whole dose curve; as a rule, active = well fitted inhibition curve with a large enough effect; inconclusive = small, poorly fitted or top-dose-only effect; inactive = no such curve, though single readings can be large or run the other way.
# Experiment: Primary qHTS for inhibitors of nuclear receptor binding SET domain protein 2 (NSD2) in an RCH-ACV wild type WT cells (2C) (AID 1645877); note: nearly all actives have a fitted effect of over 70% in size
# Conditions: RCH-ACV (leukaemia line) NSD2 WT (2C) viability, CellTiter-Glo, 72 h; series mostly up to 44.9 µM; activity change, negative = cell killing: at the top concentration
# From the text: Assay Provider: Jonathan D. Licht, MD
# University of Florida College of Medicine, Gainesville, FL
# Mutations in epigenetic regulators are common in relapsed pediatric acute lymphoblastic leukemia (ALL). Here, we uncovered the mechanism underlying the relapse of ALL driven by an activating mutation of the NSD2 histone methyltransferase (p.E1099K). […] Correction of this mutation restored glucocorticoid sensitivity. The transcriptional response to glucocorticoids was blocked in NSD2 mutant cells due to depressed glucocorticoid receptor (GR) levels and the failure of glucocorticoids to autoactivate GR expression. […] Pre-treatment of NSD2 p.E1099K cell lines and PDX samples with PRC2 inhibitors reversed glucocorticoid resistance in vitro and in vivo.
# High-throughput drug screening of isogenic RCH-ACV cell lines was performed at the National Center for Advancing Translational Science (NCATS), National Institutes of Health as previously described (1). Briefly, isogenic RCH-ACV NSD2 p.E1099K mutant (9B) and WT cells (2C) were plated at 500 cells/well in a 1536-well plate with a 72-hour incubation with compounds prior to addition of CellTiter-Glo to assess cell viability. NCATS libraries screened include: NPC, MIPE 5.0, Kinase and NPACT. To determine compound activity in the qHTS assay, the concentration-response data for each sample was plotted and modeled by a four-parameter logistic fit yielding IC50 and efficacy (maximal response) values. The area under the curve (AUC) of the dose-response curve ensures both efficacy (magnitude of cell killing) and potency (concentration that elicits cell killing) are accounted for in the analysis of activity.
# 1. Tobie D Lee, Olivia W Lee, Kyle R Brimacombe, Lu Chen, Rajarshi Guha, Sabrina Lusvarghi, Bethilehem G Tebase, Carleen Klumpp-Thomas, Robert W Robey, Suresh V Ambudkar, Min Shen, Michael M Gottesman, Matthew D Hall. A High-Throughput Screen of a Library of Therapeutics Identifies Cytotoxic Substrates of P-glycoprotein. Mol Pharmacol. 2019, Nov;96(5):629-640.
# % is set by controls: 0 for no effect and ±100 for the full control effect; potency is the fitted concentration of half-maximal effect.
Molecule,Potency,outcome,"activity change, negative = cell killing"
NS(=O)(=O)c1ccc(Cc2c(-c3cccc(-c4ccccc4)c3)nn(-c3nc(C(=O)O)cs3)c2CC2CC2)cc1,5.25 µM (active),,
C[C@H](CCC(=O)O)[C@H]1CC[C@H]2[C@@H]3[C@@H](O)C[C@@H]4C[C@H](O)CC[C@]4(C)[C@H]3CC[C@]12C,,inactive,
NC(=O)c1cccc2c(NC(CN3CCC3)c3ccc(Cl)c(C(F)(F)F)c3)ncnc12 (stereo not given),1.32 µM (active),,
CCC1CCCCN1C(=O)n1ncc(C(O)(c2ccccc2)c2ccccc2)n1 (stereo not given),14.8 µM (active),,
CN(C)C[C@@H]1CCn2cc(c3ccccc32)C2=C(C(=O)NC2=O)c2cn(c3ccccc23)CCO1,6.61 µM (active),,
O=C(NO)c1ccc(C2=Nc3ccccc3Oc3ccccc32)cc1,2.63 µM (active),,
CN1CCN(c2ccc3nc(-c4cc(C(C)(C)C)c(OCCCC(=O)NCCCN=[N+]=[N-])c(C(C)(C)C)c4)[nH]c3c2)CC1,6.61 µM (active),,
COc1cccc(-c2c(C)n(Cc3c(F)cccc3C(F)(F)F)c(=O)n(C[C@H](NCCCC(=O)O)c3ccccc3)c2=O)c1F,inactive,,
CN(C)Cc1ccc(S(=O)(=O)n2ccc(/C=C/C(=O)NO)c2)cc1,1.86 µM (active),,
CN1C(=O)N[C@H](Cc2c[nH]c3c(Cl)cccc23)C1=O,,,-18.2% (inactive)
CC(C)(O)c1coc(S(=O)(=O)NC(=O)Nc2c3c(cc4c2CCC4)CCC3)c1,,inactive,
CC(C)(NS(=O)(=O)c1ccc2c(Cl)cnc(N=C(N)N)c2c1)C(=O)O,,,3.54% (inactive)
N=C(N)c1ccc2nc(-c3cc(CC(=O)N[C@@H](CC(=O)O)C(=O)O)cc(-c4cc(S(N)(=O)=O)ccc4O)c3O)[nH]c2c1,,,8.33% (inactive)
CC(/C=C1\SC(=S)N(CC(=O)O)C1=O)=C\c1ccccc1,,inactive,
O=C1CC(c2c[nH]c3ccc(F)cc23)C(=O)N1 (stereo not given),,,-16.9% (inactive)
C=C1CCC[C@]2(C)C=C3OC(=O)C(C)=C3C[C@@H]12,,,-0.953% (inactive)
O=C(NO)c1cnc(NC2(c3cccc(F)c3)CCCCC2)nc1,14.8 µM (active),,
CC(=O)N[C@H]1CSSC[C@@H](C(N)=O)NC(=O)[C@H](C(C)C)NC(=O)[C@H](C)NC(=O)[C@H](Cc2cnc[nH]2)NC1=O,,,2.44% (inactive)
COC1CCC(N2C(=O)CNc3ncc(-c4ccc(C(C)(C)O)nc4)nc32)CC1 (stereo not given),3.72 µM (active),,
CSC[C@H]1CN(Cc2c[nH]c3c(N)ncnc23)C[C@@H]1O,,,-7.88% (inactive)

Molecule,Potency,outcome,"activity change, negative = cell killing"
CN1C(N)=N[C@](C)(c2cc(NC(=O)c3ccc(F)cn3)ccc2F)CS1(=O)=O,,,-6.22% (inactive)
C=C1/C(=C\C=C2/CCC[C@]3(C)[C@@H]([C@H](C)CCCC(C)(C)O)CC[C@@H]23)C[C@@H](O)C[C@@H]1O,16.6 µM (active),,
Cc1cc2cc(Oc3ccnc(Nc4cccc(CS(=O)(=O)NCCN(C)C)c4)n3)ccc2[nH]1,5.9 µM (active),,
COc1cc2c(Oc3ccc4[nH]c(C)cc4c3F)ccnc2cc1OCC1(N)CC1,3.72 µM (active),,
O=C(Nc1ccc(OC(F)(F)Cl)cc1)c1cnc(N2CC[C@@H](O)C2)c(-c2ccn[nH]2)c1,14.8 µM (active),,
C[C@@H](Oc1cc(C(=O)Nc2ccc(C(=O)N3CCN(C)CC3)cc2)nnc1N)c1c(Cl)ccc(F)c1Cl,1.48 µM (active),,
O=C(Nc1cccc(C(F)(F)F)c1)c1cccc2cc(Oc3cc(CO)ncn3)ccc12,,,-13.7% (inactive)
Cc1onc(-c2ccc(F)cc2)c1COc1ccc(C(=O)N2CCS(=O)(=O)CC2)cn1,,,-16% (inactive)
O=C1Cc2cc(C(=O)NC3C[C@H]4CC[C@@H](C3)N4S(=O)(=O)CC3CCN(CCCC(F)(F)F)CC3)c(Cl)cc2N1 (stereo not given in full),,inactive,
Cc1cc(C)c(CNC(=O)c2cc(-c3ccc(N4CCN(C)CC4)nc3)cc3c2c(C)cn3C(C)C)c(=O)[nH]1,20.9 µM (active),,
C[C@@H]1CC(=O)Nc2cccc(-c3ccc4c(c3)c(-c3cnn(C)c3)nn4C)c2N1,0.662 µM (active),,
CC1(C)C(N(O)C(=O)Nc2ccc(Cl)cc2)N(c2ccc(Cl)cc2)C(=O)N1CC(=O)N/N=C/C=C/c1ccc([N+](=O)[O-])o1 (stereo not given),8.33 µM (active),,
COc1ccc(C(=O)N2CCN(c3ccc4c(c3)CCC(=O)N4)CC2)cc1OC,,,-6.81% (inactive)
CC(=O)[C@]1(N)Cc2c(O)c3c(c(O)c2[C@@H](O[C@H]2C[C@H](O)[C@H](O)CO2)C1)C(=O)c1ccccc1C3=O,23.5 µM (active),,
CC1=C2[N-][C@H]([C@H](CC(N)=O)[C@@]2(C)CCC(=O)NC[C@@H](C)OP(=O)([O-])O[C@H]2[C@@H](O)[C@@H](n3cnc4cc(C)c(C)cc43)O[C@@H]2CO)[C@]2(C)N=C(C(C)=C3N=C(C=C4N=C1[C@@H](CCC(N)=O)C4(C)C)[C@@H](CCC(N)=O)[C@]3(C)CC(N)=O)[C@@H](CCC(N)=O)[C@]2(C)CC(N)=O.O.[Co+2],,,-16.2% (inactive)
Ac-PHSCN-NH2,23.5 µM (active),,
O=C(CCNC(=O)c1ccc(OC(F)(F)F)cc1)N[C@@H]1CCCc2ccccc21,,,-14.7% (inactive)
COc1ccc(COc2ccc(Cc3cnc(N)nc3N)cc2OC)cc1,,,-32.4% (inactive)
COc1cc(OC)c(/C=C/S(=O)(=O)Cc2ccc(OC)c(OP(=O)(O)O)c2)c(OC)c1,0.0332 µM (active),,
Cc1ccc(NS(=O)(=O)c2cccc(C#N)c2)c2[nH]cc(C#N)c12,0.417 µM (active),,

# — PubChem BioAssay (NCATS)
